This note sets out measurements from PubChem BioAssay (EPA / NIEHS).

Inconclusive results are not listed. Calls of active or inactive are those of the source. Rule for the calls, unless noted: active = hit-call score of the fitted dose curve at least 0.9, where 1 is the maximum; inactive = score below 0.9.

Test [1] is described as follows: ATG_M_32_TRANS: Attagene TRANS-FACTORIAL HepG2 Assay for M32 Transcription Factor (Internal Marker) (AID 2282984; active = hit-call score of the fitted dose curve at least 0.9, where 1 is the maximum;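 note: transcript level of a background control reporter unit measured by RT-PCR and capillary electrophoresis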). To be noted: HepG2 Attagene TRANS M32 internal marker reporter. A digest of the protocol:
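Cell-based TRANS-format assay in HepG2: exogenous chimeric GAL4 reporter units transiently expressed, compounds applied 24 h. Reporter mRNA detected by RT-PCR plus capillary electrophoresis; this readout is an internal background marker.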

Test [2] has as its target Transcriptional activator Myb (Homo sapiens) (UniProt P10242). As to the kind of experiment: ATG_Myb_CIS: Attagene CIS-FACTORIAL HepG2 Assay for human Myeloblastosis (Myb) Proto-Oncogene Transcription Factor (AID 2282986). To be noted: HepG2 Attagene CIS-FACTORIAL Myb reporter transcription; actives raise or lower the signal. A digest of the protocol: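 HepG2 cells were transiently transfected with cis-regulated multiple reporter transcription units reflecting endogenous Myb activity, then exposed to compound for 24 hours. Reporter mRNA was measured by RT-PCR with capillary electrophoresis; bidirectional fitting versus DMSO baseline.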

The target in test [3] is Nuclear respiratory factor 1 (Homo sapiens) (UniProt Q16656). The test can be described thus: ATG_NRF1_CIS: Attagene CIS-FACTORIAL HepG2 Assay for human Nuclear Respiratory Factor 1 (NRF1) Orphan Gene (AID 2282987). To be noted: HepG2 NRF1 cis-element reporter, Attagene multiplex; actives raise or lower the signal. The gist of the method:
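HepG2 cells transiently transfected with multiple reporter transcription units under cis-regulatory promoter control, so endogenous transcription-factor activity is read. After 24 h compound exposure, reporter mRNA quantified by RT-PCR, fluorescent labelling, HpaI digestion and capillary electrophoresis; bidirectional fitting versus DMSO.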

The nature of test [4]: ATG_NFI_CIS: Attagene CIS-FACTORIAL HepG2 Assay for human Nuclear Factor I (NFI) (AID 2282989). To be noted: HepG2 cis-regulatory reporter, NFI response element transcription; actives raise or lower the signal. The gist of the method: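 Multiplexed cis-reporter system in human HepG2 cells reports native TF activity as reporter mRNA induction 24 h post-dose. Fragments labelled with 6-FAM, HpaI-digested and resolved by capillary electrophoresis; activity fitted both directions versus DMSO.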

Test [5] deals with Myc proto-oncogene protein (Homo sapiens) (UniProt P01106). The test can be described thus: ATG_Myc_CIS: Attagene CIS-FACTORIAL HepG2 Assay for human Myelocytomatosis (Myc) Proto-Oncogene Transcription Factor (AID 2282990). The conditions noted are these: HepG2, Attagene cis-reporter transcription factor activity; actives raise or lower the signal. A digest of the protocol: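 HepG2, transient MRTU transfection (cis promoters, endogenous TFs); 24 h dosing; TriZol RNA → oligo(dT) RT → PCR → 6-FAM primer extension → HpaI cut → CE. Bidirectional fit vs DMSO.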
Chain of Myc proto-oncogene protein (Homo sapiens) (P01106 whole entry, looked up): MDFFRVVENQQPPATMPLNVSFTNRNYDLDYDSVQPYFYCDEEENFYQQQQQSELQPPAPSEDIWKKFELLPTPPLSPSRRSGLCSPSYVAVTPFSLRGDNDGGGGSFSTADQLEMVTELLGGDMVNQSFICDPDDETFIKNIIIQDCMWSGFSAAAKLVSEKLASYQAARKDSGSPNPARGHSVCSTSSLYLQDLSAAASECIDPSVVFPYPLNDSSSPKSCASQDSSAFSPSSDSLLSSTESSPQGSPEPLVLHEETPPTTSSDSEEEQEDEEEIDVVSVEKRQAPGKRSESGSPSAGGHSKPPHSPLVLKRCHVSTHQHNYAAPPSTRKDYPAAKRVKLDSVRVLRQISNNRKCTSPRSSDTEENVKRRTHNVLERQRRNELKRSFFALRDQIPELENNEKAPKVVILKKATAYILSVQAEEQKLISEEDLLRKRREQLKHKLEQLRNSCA

Test [6] can be described thus: ATG_NF_kB_CIS: Attagene CIS-FACTORIAL HepG2 Assay for human Nuclear Factor Kappa B (NF-kB) (AID 2282991). The conditions noted are these: HepG2 Attagene cis-factorial NF-kB reporter mRNA; actives raise or lower the signal. A digest of the protocol:
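HepG2 cells transiently transfected with multiplexed cis-element reporter units measuring endogenous transcription factor activity; reporter mRNA read 24 h after dosing by RT-PCR, fluorescent labelling, HpaI digestion and capillary electrophoresis. Bidirectional fit against DMSO baseline.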

Test [7] is described as follows: ATG_NRF2_ARE_CIS: Attagene CIS-FACTORIAL HepG2 Assay for human Nuclear Factor Erythroid 2 Related Factor 2 (NFR2) response to Antioxidant Response Elements (ARE) (AID 2282992).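 For AC50: reporter mRNA level measured by RT-PCR and capillary electrophoresis fluorescence.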 To be noted: HepG2 Attagene ARE/NRF2 reporter, transcription factor activity; actives raise or lower the signal. A digest of the protocol:
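Fluorescence intensity of reporter-specific cDNA fragments, separated by capillary electrophoresis, reflects mRNA induction in transfected HepG2 cells at 24 h. Activity is fitted bidirectionally, DMSO serving as baseline.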

The nature of test [8]: ATG_Oct_MLP_CIS: Attagene CIS-FACTORIAL HepG2 Assay for human Octamer-Binding Transcription Factor (Oct) (AID 2282993). The conditions noted are these: HepG2 Attagene cis-factorial Oct reporter, mRNA; actives raise or lower the signal. A digest of the protocol: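 After 24 h compound exposure, transfected HepG2 cells were lysed for total RNA; reporter-specific cDNA was PCR-amplified, fluorescently labelled and sized by capillary electrophoresis. Bidirectional curve fitting used DMSO as baseline.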

In test [9] the target is human Peroxisome Proliferator-activated Receptor delta (PPARd), PPARD (gene 5467) (UniProt Q03181). The test can be described thus: ATG_PPARd_TRANS: Attagene TRANS-FACTORIAL HepG2 Assay for human Peroxisome Proliferator-activated Receptor delta (PPARd) (AID 2283002; active = hit-call score of the fitted dose curve at least 0.9, where 1 is the maximum). A digest of the protocol: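 Transient HepG2 transfection (multiple GAL4-UAS RTUs, chimeric receptor-Gal4); 24 h dosing; total RNA → oligo(dT) RT → PCR → 6-FAM primer extension → HpaI cut → CE. Positive direction vs DMSO.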
Chain of human Peroxisome Proliferator-activated Receptor delta (PPARd), PPARD (gene 5467) (Q03181 whole entry, looked up, the tested form may be a part): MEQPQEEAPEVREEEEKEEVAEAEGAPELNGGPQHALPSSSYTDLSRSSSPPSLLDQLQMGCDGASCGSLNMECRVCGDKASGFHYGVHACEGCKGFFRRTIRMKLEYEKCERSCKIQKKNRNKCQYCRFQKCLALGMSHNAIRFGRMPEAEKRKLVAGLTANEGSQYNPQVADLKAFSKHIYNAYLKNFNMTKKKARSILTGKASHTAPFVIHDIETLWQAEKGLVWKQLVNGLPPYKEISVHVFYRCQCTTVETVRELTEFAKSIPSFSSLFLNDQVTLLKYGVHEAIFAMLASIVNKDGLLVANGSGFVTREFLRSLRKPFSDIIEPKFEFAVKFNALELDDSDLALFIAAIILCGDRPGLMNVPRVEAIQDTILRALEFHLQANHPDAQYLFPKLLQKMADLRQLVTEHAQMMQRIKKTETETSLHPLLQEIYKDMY

Test [10] in a line: ATG_M_06_TRANS: Attagene TRANS-FACTORIAL HepG2 Assay for M06 Transcription Factor (Internal Marker) (AID 2282983; active = hit-call score of the fitted dose curve at least 0.9, where 1 is the maximum;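 note: reporter transcript level by RT-PCR then capillary electrophoresis fluorescence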). To be noted: HepG2 Attagene TRANS M06 internal marker reporter. A digest of the protocol: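 In this multiplexed HepG2 system, compounds are incubated 24 h with cells carrying GAL4-UAS reporter units. Reporter RNA is amplified and resolved by capillary electrophoresis, and induction is scored against DMSO.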

The nature of test [11]: BSK_3C_TissueFactor: BioMAP Diversity Plus: 3C Assay for Tissue Factor Biomarker Activity (AID 2282997). To be noted: BioMAP 3C HUVEC, tissue factor biomarker readout; actives raise or lower the signal. The gist of the method: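 Readout: Tissue Factor ELISA. Cells: human primary umbilical vein endothelium. Time: 24 h after dosing. Analysis: bidirectional fit, DMSO baseline.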

The nature of test [12]: BSK_3C_uPAR: BioMAP Diversity Plus: 3C Assay for Urokinase-type plasminogen activator receptor (uPAR) Biomarker Activity (AID 2282998). To be noted: BioMAP 3C HUVEC, uPAR biomarker ELISA; actives raise or lower the signal. The gist of the method: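 Values derive from bidirectional curve fitting relative to DMSO, which served as baseline of activity. uPAR was measured by ELISA in human umbilical vein endothelial primary cultures 24 h after compound addition.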
A general note: ELISA stands for enzyme-linked immunosorbent assay.

Test [13] is described as follows: BSK_3C_VCAM1: BioMAP Diversity Plus: 3C Assay for Vascular cell adhesion molecule 1 (VCAM1) Biomarker Activity (AID 2282999). To be noted: BioMAP 3C HUVEC, VCAM1 ELISA, cytokine-stimulated; actives raise or lower the signal. The gist of the method: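 Activity fitted in both directions relative to DMSO, with ELISA measurement of the surface marker on primary HUVEC (3C) at 24 h post-treatment; parallel SRB staining (0.1% SRB, TCA-fixed, 560 nm) flagged overt cytotoxicity.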

The nature of test [14]: BSK_4H_Eotaxin3: BioMAP Diversity Plus: 4H Assay for Eotaxin 3 Biomarker Activity (AID 2283000).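 For outcome: CCL26 protein level quantified by ELISA in parallel with SRB cytotoxicity check.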 To be noted: primary human endothelial cells (HUVEC); actives raise or lower the signal. A digest of the protocol: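 HUVEC, 24 h post-dose, ELISA for Eotaxin-3/CCL26. Gain or loss of signal fitted bidirectionally vs DMSO baseline.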
Test [15] deals with human Peroxisome Proliferator-activated Receptor alpha (PPARa), PPARA (gene 5465) (UniProt Q07869). As to the kind of experiment: ATG_PPARa_TRANS: Attagene TRANS-FACTORIAL HepG2 Assay for human Peroxisome Proliferator-activated Receptor alpha (PPARa) (AID 2283001; active = hit-call score of the fitted dose curve at least 0.9, where 1 is the maximum). A digest of the protocol: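 Transfected HepG2 cells treated with test chemical for 24 h. RNA isolated, reverse-transcribed with oligo(dT), PCR-amplified, FAM-labelled and HpaI-digested. Fragments sized by capillary electrophoresis; gain-of-signal fit relative to DMSO.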
Chain of human Peroxisome Proliferator-activated Receptor alpha (PPARa), PPARA (gene 5465) (Q07869 whole entry, looked up, the tested form may be a part): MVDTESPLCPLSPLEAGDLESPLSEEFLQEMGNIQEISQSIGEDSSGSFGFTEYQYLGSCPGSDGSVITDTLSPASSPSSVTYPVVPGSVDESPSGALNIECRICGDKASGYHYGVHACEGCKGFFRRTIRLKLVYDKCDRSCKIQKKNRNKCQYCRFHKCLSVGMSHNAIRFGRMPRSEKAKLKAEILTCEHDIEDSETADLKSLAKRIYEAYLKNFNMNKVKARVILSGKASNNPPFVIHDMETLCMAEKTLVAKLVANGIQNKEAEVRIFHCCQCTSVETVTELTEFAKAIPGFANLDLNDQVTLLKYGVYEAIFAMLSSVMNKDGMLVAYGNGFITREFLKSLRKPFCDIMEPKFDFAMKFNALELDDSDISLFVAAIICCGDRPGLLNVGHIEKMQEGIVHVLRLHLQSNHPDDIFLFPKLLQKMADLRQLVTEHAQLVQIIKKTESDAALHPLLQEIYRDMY

For test [16], the target named is Cellular tumor antigen p53 (Homo sapiens) (UniProt P04637). As to the kind of experiment: ATG_p53_CIS: Attagene CIS-FACTORIAL HepG2 Assay for human p53 Transcription Factor (AID 2282994). The conditions noted are these: HepG2 p53 cis-element reporter, Attagene mRNA; actives raise or lower the signal. The gist of the method: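 Transiently transfected HepG2 (multiple cis reporter transcription units); exposure 24 h; reporter RNA via RT-PCR, 6-FAM extension, 2 h HpaI digest at 37 C, CE detection; DMSO baseline.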
Chain of Cellular tumor antigen p53 (Homo sapiens) (P04637 whole entry, looked up): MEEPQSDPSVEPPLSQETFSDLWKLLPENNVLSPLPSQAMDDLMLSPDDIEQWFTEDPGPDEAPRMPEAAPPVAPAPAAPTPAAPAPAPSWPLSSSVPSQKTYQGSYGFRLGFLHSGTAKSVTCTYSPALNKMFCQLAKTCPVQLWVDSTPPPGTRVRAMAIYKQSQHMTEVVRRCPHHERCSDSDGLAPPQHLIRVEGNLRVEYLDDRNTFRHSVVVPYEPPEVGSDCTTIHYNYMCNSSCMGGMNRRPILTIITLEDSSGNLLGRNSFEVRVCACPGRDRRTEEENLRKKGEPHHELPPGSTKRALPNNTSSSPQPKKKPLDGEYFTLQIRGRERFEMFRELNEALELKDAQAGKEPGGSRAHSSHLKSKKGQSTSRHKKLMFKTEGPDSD

Test [17] addresses Nuclear receptor subfamily 4 group A member 2 (Homo sapiens) (UniProt P43354). As to the kind of experiment: ATG_NURR1_TRANS: Attagene TRANS-FACTORIAL HepG2 Assay for human Nuclear Receptor Related Protein 1 (NURR1) (AID 2282985; active = hit-call score of the fitted dose curve at least 0.9, where 1 is the maximum). The conditions noted are these: HepG2 Attagene TRANS reporter, mRNA readout. The gist of the method:
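Measures transcriptional activation by an exogenous NR-Gal4 chimera in transfected HepG2 liver cells. After 24 h, reporter RNA is reverse-transcribed, amplified and resolved by capillary electrophoresis; DMSO defines baseline.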

In general, AC50 refers to the concentration at which the activity in the assay is half-maximal.

Chain of Transcriptional activator Myb (Homo sapiens) (P10242 whole entry, looked up): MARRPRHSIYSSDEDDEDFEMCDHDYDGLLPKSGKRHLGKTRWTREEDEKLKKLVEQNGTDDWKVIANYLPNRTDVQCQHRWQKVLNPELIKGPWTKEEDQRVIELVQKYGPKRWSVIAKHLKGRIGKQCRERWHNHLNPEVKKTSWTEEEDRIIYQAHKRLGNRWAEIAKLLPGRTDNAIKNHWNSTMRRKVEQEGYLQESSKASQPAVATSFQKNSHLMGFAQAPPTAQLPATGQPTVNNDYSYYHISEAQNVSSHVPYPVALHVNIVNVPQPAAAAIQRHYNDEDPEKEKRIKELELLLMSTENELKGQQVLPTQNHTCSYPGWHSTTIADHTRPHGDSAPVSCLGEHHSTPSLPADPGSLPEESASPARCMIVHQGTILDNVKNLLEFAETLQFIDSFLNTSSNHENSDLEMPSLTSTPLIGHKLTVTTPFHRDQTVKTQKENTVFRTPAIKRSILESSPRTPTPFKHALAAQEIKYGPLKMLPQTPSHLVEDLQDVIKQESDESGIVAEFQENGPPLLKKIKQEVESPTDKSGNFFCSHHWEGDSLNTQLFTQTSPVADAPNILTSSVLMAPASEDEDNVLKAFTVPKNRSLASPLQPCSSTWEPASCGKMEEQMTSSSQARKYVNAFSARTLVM
Chain of Nuclear respiratory factor 1 (Homo sapiens) (Q16656 whole entry, looked up): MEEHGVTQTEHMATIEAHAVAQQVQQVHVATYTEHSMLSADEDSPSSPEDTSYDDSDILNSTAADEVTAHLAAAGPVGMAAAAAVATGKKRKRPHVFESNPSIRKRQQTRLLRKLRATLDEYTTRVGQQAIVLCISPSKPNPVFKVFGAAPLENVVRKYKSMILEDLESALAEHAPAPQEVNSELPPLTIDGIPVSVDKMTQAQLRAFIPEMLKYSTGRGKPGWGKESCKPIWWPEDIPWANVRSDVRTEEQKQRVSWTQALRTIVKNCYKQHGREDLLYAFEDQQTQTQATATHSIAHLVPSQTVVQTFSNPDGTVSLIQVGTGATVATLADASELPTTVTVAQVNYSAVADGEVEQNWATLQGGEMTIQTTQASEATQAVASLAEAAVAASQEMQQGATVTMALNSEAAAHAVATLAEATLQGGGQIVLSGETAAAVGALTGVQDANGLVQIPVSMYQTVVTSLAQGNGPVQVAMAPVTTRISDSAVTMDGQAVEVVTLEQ
Chain of Nuclear receptor subfamily 4 group A member 2 (Homo sapiens) (P43354 whole entry, looked up, the tested form may be a part): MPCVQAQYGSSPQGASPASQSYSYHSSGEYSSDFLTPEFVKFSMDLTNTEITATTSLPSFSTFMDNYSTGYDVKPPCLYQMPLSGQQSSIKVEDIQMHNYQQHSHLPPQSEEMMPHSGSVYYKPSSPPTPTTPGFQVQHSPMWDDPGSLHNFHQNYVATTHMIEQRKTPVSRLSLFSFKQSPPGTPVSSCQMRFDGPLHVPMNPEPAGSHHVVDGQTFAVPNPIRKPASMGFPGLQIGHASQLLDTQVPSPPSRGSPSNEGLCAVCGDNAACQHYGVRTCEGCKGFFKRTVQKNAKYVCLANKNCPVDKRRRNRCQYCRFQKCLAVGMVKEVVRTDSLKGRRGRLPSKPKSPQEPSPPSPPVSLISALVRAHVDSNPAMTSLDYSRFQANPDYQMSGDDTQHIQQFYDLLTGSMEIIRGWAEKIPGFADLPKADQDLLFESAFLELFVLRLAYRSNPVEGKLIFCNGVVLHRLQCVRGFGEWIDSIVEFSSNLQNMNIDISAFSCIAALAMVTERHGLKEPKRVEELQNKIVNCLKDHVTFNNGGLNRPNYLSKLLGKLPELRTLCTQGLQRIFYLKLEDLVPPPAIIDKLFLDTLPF

Consider `CCc1ccccc1O`, for which the call in test [1], in test [2], in [3], in test [4], in [5] and in [6] was inactive. In addition, the result in test [8] and in [9] was inactive. Moreover, in test [7], the AC50 is 37.1 µM (active).

For `N=C(N)c1ccc(OCCCCCOc2ccc(C(=N)N)cc2)cc1`, the call in test [10], in [2], in test [3], in test [4], in test [5] and in [11] was inactive. The outcome in test [13], in test [14], in [15] and in test [9] was inactive. Besides, the AC50 in [6] was 87.5 µM (active); in test [7], 0.732 µM (active); in [8] it was 34.4 µM (active); in test [12], 7.78 µM (active).

Consider `CCN(CC)CC`, for which the compound was classed as inactive in [10], in test [1], in test [2], in [3], in test [4] and in test [5]. For the same compound, the compound was called inactive in [7], in [8], in test [16], in [15] and in [9].

For the compound `CCCCC=O`, the compound was classed as inactive in [10], in [2], in test [3], in test [4], in test [5] and in test [6]. Moreover, the compound was called inactive in test [7], in test [11], in test [12], in [13], in test [14] and in test [15].

Consider `CC(=O)Nc1ccc(O)cc1`, for which the result in [10], in [1], in test [2], in test [5], in test [8] and in test [11] was inactive. The outcome in test [12], in [13], in test [14] and in test [9] was inactive.

In the case of `C=CC(C)(CCC=C(C)C)OC(C)=O` (stereo not given), the compound was called inactive in test [1], in [2], in [3], in test [5], in test [6] and in test [7]. Besides, the compound was classed as inactive in test [8], in [16], in [13] and in test [15]. Further, the figures for the AC50 in test [11], in test [12] and in [14] were 27.8 µM (active), 31.5 µM (active) and 34.2 µM (active), respectively.

Consider `FC(F)=C(F)C(F)(F)C(F)(F)C(F)(F)C(F)F`, for which the call in [1], in test [2], in test [3], in test [4], in test [5] and in [6] was inactive. For the same compound, the call in [7], in test [8], in test [16], in test [15] and in test [9] was inactive.

For `CN(Cc1cnc2nc(N)nc(N)c2n1)c1ccc(C(=O)N[C@@H](CCC(=O)O)C(=O)O)cc1`, the compound was called inactive in [2], in test [3], in [4], in test [5], in test [7] and in test [8]. The outcome in [11], in [12], in test [13] and in test [14] was inactive.

As for `Nc1cc(Cl)c(-c2cc(Cl)c(N)cc2Cl)cc1Cl`, the compound was called inactive in test [1], in test [17], in test [2], in [3], in [6] and in test [16]. Also, the call in test [9] was inactive. For the same compound, the AC50 is 17.3 µM (active) in [4], 7.12 µM (active) in test [5] and 12.5 µM (active) in test [7].
